Measurements published in PubChem BioAssay (Tox21).
Records with an inconclusive call do not appear. Calls of active or inactive are those of the source. The call rests on the fitted dose curve.

Biological target: Estrogen receptor (Homo sapiens) (UniProt P03372)
Test: qHTS assay to identify small molecule agonists of the estrogen receptor alpha (ER-alpha) signaling pathway in the presence of an antagonist (AID 1259383); further: top concentration of the series differs between compounds; nearly all actives have a fitted effect of over 15% in size
Conditions: VM7Luc4E2 cells, ERE-luciferase, +ICI-182,780, 22 h; series mostly up to 92.4 µM
In short: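 ER-alpha agonism measured under antagonist challenge: 10.0nM ICI-182,780 (final) plus compound, 15 concentrations, 22hr, VM7Luc4E2 ERE-luciferase cells. Read by luminescence.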

Chain of Estrogen receptor (Homo sapiens) (P03372 whole entry, looked up): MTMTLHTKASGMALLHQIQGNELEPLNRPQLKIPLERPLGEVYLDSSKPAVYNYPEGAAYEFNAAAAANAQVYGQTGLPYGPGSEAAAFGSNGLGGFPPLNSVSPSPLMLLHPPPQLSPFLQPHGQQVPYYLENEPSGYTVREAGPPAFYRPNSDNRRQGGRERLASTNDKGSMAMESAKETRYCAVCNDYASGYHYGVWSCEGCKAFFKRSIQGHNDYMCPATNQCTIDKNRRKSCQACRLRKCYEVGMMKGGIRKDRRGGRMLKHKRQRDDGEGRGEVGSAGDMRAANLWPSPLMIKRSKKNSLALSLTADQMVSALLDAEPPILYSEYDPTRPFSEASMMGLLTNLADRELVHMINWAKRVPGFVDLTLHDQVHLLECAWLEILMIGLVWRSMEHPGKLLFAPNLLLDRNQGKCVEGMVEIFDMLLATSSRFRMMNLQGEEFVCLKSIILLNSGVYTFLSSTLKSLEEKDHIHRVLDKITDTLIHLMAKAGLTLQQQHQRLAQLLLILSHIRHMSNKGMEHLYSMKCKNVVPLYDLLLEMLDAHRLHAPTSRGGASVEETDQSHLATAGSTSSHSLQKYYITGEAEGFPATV

Row | SMILES | outcome
1 | CC(C)c1cccc(C(C)C)c1O | inactive
2 | COP(=S)(OC)Oc1ccc(SC)c(C)c1 | inactive
3 | O=C/C=C/c1ccccc1 | inactive
4 | C[C@H]1C(=O)O[C@@H]2CCN3CC=C(COC(=O)[C@](C)(O)[C@]1(C)O)[C@H]23 | inactive
5 | c1ccc2c(c1)CCCC2 | inactive
6 | CNC(=O)Oc1cccc2ccccc12 | inactive
7 | O=[N+]([O-])c1cc([As](=O)(O)O)ccc1O | inactive

System: not listed separately
Test: qHTS assay to identify small molecule agonists or antagonists of the thyroid stimulating hormone receptor (TSHR) signaling pathway - wild type cell line counter screen (AID 1259384)
Conditions: HEK293 wild type, cAMP HTRF counter-screen; series mostly up to 92.4 µM
In short: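 Counter screen in untransfected Hek293: compounds (15-point titration, triplicate) plus phosphodiesterase inhibitor Ro20-1724 added after 18 h plating; 30 min RT. Intracellular cAMP via competitive d2/cryptate immunoassay, 1 h incubation.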

Row | SMILES | outcome
8 | ClCCOCCCl | inactive
9 | CN(C)C(=O)Nc1cccc(C(F)(F)F)c1 | inactive
10 | Nc1ccc(N)cc1 | inactive
11 | OCCCCO | inactive
12 | N#Cc1cccc(C#N)c1 | inactive
13 | Nc1cc(Cl)cc(Cl)c1 | inactive
14 | CC(C)c1cccc(C(C)C)c1O | inactive
15 | O=C(O)c1cc(Oc2ccc(C(F)(F)F)cc2Cl)ccc1[N+](=O)[O-] | inactive
16 | CSc1nnc(C(C)(C)C)c(=O)n1N | inactive
17 | O=C/C=C/c1ccccc1 | inactive
18 | CC(=O)/C=C/c1ccccc1 | inactive
19 | Cc1ccccc1N | inactive
20 | CN1C(=O)CCS(=O)(=O)C1c1ccc(Cl)cc1 (stereo not given) | inactive
21 | Cl[C@H]1OCCO[C@@H]1Cl | inactive
22 | C[C@H]1C(=O)O[C@@H]2CCN3CC=C(COC(=O)[C@](C)(O)[C@]1(C)O)[C@H]23 | inactive
23 | [N-]=[N+]=CC(=O)OC[C@H](N)C(=O)O | inactive
24 | COC(C)(C)CCCC(C)C/C=C/C(C)=C/C(=O)OC(C)C (stereo not given) | inactive
25 | CCOP(=S)(OCC)Oc1ccc([N+](=O)[O-])cc1 | inactive
26 | c1ccc2c(c1)CCCC2 | inactive
27 | CNC(=O)Oc1cccc2ccccc12 | inactive
28 | Cc1ccc(N)cc1 | inactive
29 | CN(C)NC(=O)CCC(=O)O | inactive
30 | O=[N+]([O-])c1cc([As](=O)(O)O)ccc1O | inactive
